Source: PubChem BioAssay (NCI)
This is part of a sample that, as a whole, favours compounds with a hit. Of some 79,000 tested, about 15% had one in any assay. Values without a mark were called inactive. The source made the active and inactive calls. Cut-off read from the data, not from the text of the source: active = growth inhibition above about 70%; inactive = the rest.

Tests used:
[1] = NCI Yeast Anticancer Drug Screen. Data for the rad52 strain (AID 147);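 note: 0% = growth of vehicle-treated control cultures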; details: S. cerevisiae rad52 mutant growth inhibition, hits give high values
In short: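 Read-out: growth inhibition versus vehicle-treated controls. Cells were a DNA repair-deficient yeast strain treated with compounds.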

[2] = NCI Yeast Anticancer Drug Screen. Data for the wt1 strain (AID 149);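 note: 0% = growth of vehicle-treated wt1 cultures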; details: S. cerevisiae wt1 strain (SPY 50644) growth inhibition, hits give high values
In short: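 Measured: growth of wt1 yeast under compound versus vehicle treatment, reported as inhibition.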

[3] = NCI Yeast Anticancer Drug Screen. Data for the rad50EPP+ strain (AID 151);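 note: 0% = growth of vehicle-treated control cultures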; details: S. cerevisiae rad50 mutant strain, hits give high values
In short: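 Growth inhibition read against vehicle controls in rad50EPP+ yeast, a strain altered in DNA damage repair, after compound exposure.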

[4] = NCI Yeast Anticancer Drug Screen. Data for the mgt1 strain (AID 153); details: S. cerevisiae mgt1 mutant growth inhibition, hits give high values
In short: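 mgt1 yeast grown with test compound; read-out is growth inhibition versus vehicle-treated cultures.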

[5] = NCI Yeast Anticancer Drug Screen. Data for the rad50 strain (AID 155);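 note: 0% = growth of vehicle-only cultures of the same strain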; details: S. cerevisiae rad50 strain growth inhibition, hits give high values
In short: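 Growth of the mutant yeast was measured after compound exposure and referenced to vehicle-treated cultures.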

[6] = NCI Yeast Anticancer Drug Screen. Data for the mec2-1 strain (AID 157); details: S. cerevisiae mec2-1 strain, hits give high values
In short: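 Yeast mec2-1 mutant treated with compound. Readout: growth inhibition vs vehicle controls.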

[7] = NCI Yeast Anticancer Drug Screen. Data for the rad14 strain (AID 159);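 note: 0% = growth of vehicle-treated control cultures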; details: S. cerevisiae rad14 strain growth inhibition, hits give high values
In short: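 Here, inhibition of yeast growth was measured after compound exposure, using a strain with a genetic defect in DNA damage repair and vehicle-treated cultures as the reference.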

[8] = NCI Yeast Anticancer Drug Screen. Data for the sgs1 mgt1 strain (AID 161);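 note: 0% = growth of cultures given vehicle only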; details: S. cerevisiae sgs1 mgt1 strain, hits give high values
In short: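 Mutant yeast exposed to compound; growth scored against vehicle-only wells.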

[9] = NCI Yeast Anticancer Drug Screen. Data for the CLN2oe strain (AID 163);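 note: 0% = growth of vehicle-only control cultures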; details: S. cerevisiae CLN2oe strain, hits give high values
In short: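 Read-out: yeast growth inhibition, expressed relative to vehicle-only controls. The strain bears an engineered cell-cycle alteration.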

[10] = NCI Yeast Anticancer Drug Screen. Data for the cln2 rad14 strain (AID 165);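 note: 0% = growth equal to vehicle treated cultures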; details: S. cerevisiae cln2 rad14 strain, hits give high values
In short: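 cln2 rad14 yeast strain; compound exposure; growth inhibition read vs vehicle controls.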

[11] = NCI Yeast Anticancer Drug Screen. Data for the bub3 strain (AID 167); details: S. cerevisiae bub3 mutant strain, hits give high values
In short: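 Whole-cell yeast assay. The mutant strain was incubated with compounds, and growth inhibition was determined by comparison with vehicle-treated cells.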

[12] = NCI Yeast Anticancer Drug Screen. Data for the wt2 strain (AID 169);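 note: 0% = growth of vehicle-treated yeast cultures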; details: S. cerevisiae wt2 strain growth inhibition, hits give high values
In short: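 Read-out: growth inhibition versus vehicle-treated control cultures after compound exposure of the yeast strain.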

[13] = NCI Yeast Anticancer Drug Screen. Data for the mlh1 strain (AID 171);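 note: 0% = growth of vehicle-treated control cultures of the same strain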; details: S. cerevisiae mlh1 strain growth inhibition, hits give high values
In short: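 Read-out: growth inhibition versus vehicle controls. Strain: engineered yeast with a defined DNA repair or cell cycle defect, compound-treated.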

[14] = NCI Yeast Anticancer Drug Screen. Data for the sgs1 strain (AID 173);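 note: 0% = growth of vehicle-only control cultures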; details: S. cerevisiae sgs1 mutant, hits give high values
In short: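 Read-out: yeast growth inhibition relative to vehicle controls, following compound exposure of a strain with a defined DNA repair/cell cycle alteration.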

[15] = NCI Yeast Anticancer Drug Screen. Data for the mlh1 rad18 strain (AID 175); details: S. cerevisiae mlh1 rad18 strain growth inhibition, hits give high values
In short: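 Yeast w/ defined DNA-repair lesions; compound exposure; growth vs vehicle controls → % inhibition.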

[16] = NCI Yeast Anticancer Drug Screen. Data for the rad18 strain (AID 177); details: S. cerevisiae rad18 mutant growth inhibition, hits give high values
In short: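 Readout: growth inhibition vs vehicle controls. Cells: genetically altered yeast strain, DNA repair defect.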

[17] = at 5.0 µM (retest, dose inferred, filed as 0.5)
[18] = at 50.0 µM (retest, dose inferred, filed as 5.0)

SMILES: CC(CC/C(=N/O)c1ccccc1)(CC/C(=N\O)c1ccccc1)[N+](=O)[O-] (stereo unspecified)
- growth inhibition ([1]; at 1.2 µM): 1%
- growth inhibition ([1]; at 3.7 µM): 2%
- growth inhibition ([1]; at 11.0 µM): -4%
- growth inhibition ([1]; at 33.0 µM): 4%
- growth inhibition ([1]; at 100.0 µM): 74% (active)
- growth inhibition ([2]; at 1.2 µM): -1%
- growth inhibition ([2]; at 3.7 µM): -5%
- growth inhibition ([2]; at 11.0 µM): -7%
- growth inhibition ([2]; at 33.0 µM): 0%
- growth inhibition ([2]; at 100.0 µM): 26%
- growth inhibition ([3]; at 1.2 µM): -3%
- growth inhibition ([3]; at 3.7 µM): 2%
- growth inhibition ([3]; at 11.0 µM): -1%
- growth inhibition ([3]; at 33.0 µM): 2%
- growth inhibition ([3]; at 100.0 µM): 0%
- growth inhibition ([4]; at 1.2 µM): -5%
- growth inhibition ([4]; at 3.7 µM): -3%
- growth inhibition ([4]; at 11.0 µM): -4%
- growth inhibition ([4]; at 33.0 µM): -5%
- growth inhibition ([4]; at 100.0 µM): 57%
- growth inhibition ([5]; at 1.2 µM): 5%
- growth inhibition ([5]; at 3.7 µM): 3%
- growth inhibition [5, 17]: 4%
- growth inhibition ([5]; at 11.0 µM): -1%
- growth inhibition ([5]; at 33.0 µM): 4%
- growth inhibition [5, 18]: 66%
- growth inhibition ([5]; at 50.0 µM): 11.4%
- growth inhibition ([5]; at 100.0 µM): 74% (active)
- growth inhibition ([6]; at 1.2 µM): -3%
- growth inhibition ([6]; at 3.7 µM): -3%
- growth inhibition [6, 17]: -11%
- growth inhibition ([6]; at 11.0 µM): -5%
- growth inhibition ([6]; at 33.0 µM): -5%
- growth inhibition [6, 18]: 21%
- growth inhibition ([6]; at 50.0 µM): 96.5% (active)
- growth inhibition ([6]; at 100.0 µM): 56%
- growth inhibition ([7]; at 1.2 µM): -2%
- growth inhibition ([7]; at 3.7 µM): 1%
- growth inhibition ([7]; at 11.0 µM): -5%
- growth inhibition ([7]; at 33.0 µM): -3%
- growth inhibition ([7]; at 100.0 µM): 65%
- growth inhibition [8, 17]: 0%
- growth inhibition [8, 18]: 53%
- growth inhibition ([8]; at 50.0 µM): 37%
- growth inhibition ([9]; at 1.2 µM): -7%
- growth inhibition ([9]; at 3.7 µM): -11%
- growth inhibition ([9]; at 11.0 µM): -13%
- growth inhibition ([9]; at 33.0 µM): -12%
- growth inhibition ([9]; at 100.0 µM): 71% (active)
- growth inhibition [10, 17]: 2%
- growth inhibition [10, 18]: 39%
- growth inhibition ([10]; at 50.0 µM): 91.7% (active)
- growth inhibition ([11]; at 1.2 µM): -6%
- growth inhibition ([11]; at 3.7 µM): -5%
- growth inhibition [11, 17]: 8%
- growth inhibition ([11]; at 11.0 µM): -9%
- growth inhibition ([11]; at 33.0 µM): -9%
- growth inhibition [11, 18]: 6%
- growth inhibition ([11]; at 50.0 µM): 90.8% (active)
- growth inhibition ([11]; at 100.0 µM): 52%
- growth inhibition ([12]; at 1.2 µM): -10%
- growth inhibition ([12]; at 3.7 µM): -11%
- growth inhibition ([12]; at 11.0 µM): -16%
- growth inhibition ([12]; at 33.0 µM): -10%
- growth inhibition ([12]; at 100.0 µM): 20%
- growth inhibition ([13]; at 1.2 µM): -4%
- growth inhibition ([13]; at 3.7 µM): -3%
- growth inhibition ([13]; at 11.0 µM): -7%
- growth inhibition ([13]; at 33.0 µM): -6%
- growth inhibition ([13]; at 100.0 µM): 32%
- growth inhibition ([14]; at 1.2 µM): -13%
- growth inhibition ([14]; at 3.7 µM): 0%
- growth inhibition ([14]; at 11.0 µM): -11%
- growth inhibition ([14]; at 33.0 µM): -11%
- growth inhibition ([14]; at 100.0 µM): 55%
- growth inhibition [15, 17]: 5%
- growth inhibition [15, 18]: 46%
- growth inhibition ([15]; at 50.0 µM): 96.8% (active)
- growth inhibition ([16]; at 1.2 µM): 0%
- growth inhibition ([16]; at 3.7 µM): -4%
- growth inhibition ([16]; at 11.0 µM): -6%
- growth inhibition ([16]; at 33.0 µM): 0%
- growth inhibition ([16]; at 100.0 µM): 84% (active)

SMILES: CSC(=S)N/N=C/c1ccccc1
- growth inhibition ([1]; at 1.2 µM): 10%
- growth inhibition ([1]; at 3.7 µM): 20%
- growth inhibition ([1]; at 11.0 µM): 53%
- growth inhibition ([1]; at 33.0 µM): 67%
- growth inhibition ([1]; at 100.0 µM): 67%
- growth inhibition ([2]; at 1.2 µM): 4%
- growth inhibition ([2]; at 3.7 µM): 11%
- growth inhibition ([2]; at 11.0 µM): 29%
- growth inhibition ([2]; at 33.0 µM): 48%
- growth inhibition ([2]; at 100.0 µM): 43%
- growth inhibition ([3]; at 1.2 µM): -1%
- growth inhibition ([3]; at 3.7 µM): 2%
- growth inhibition ([3]; at 11.0 µM): 16%
- growth inhibition ([3]; at 33.0 µM): 60%
- growth inhibition ([3]; at 100.0 µM): 75% (active)
- growth inhibition ([4]; at 1.2 µM): 3%
- growth inhibition ([4]; at 3.7 µM): 2%
- growth inhibition ([4]; at 11.0 µM): 22%
- growth inhibition ([4]; at 33.0 µM): 27%
- growth inhibition ([4]; at 100.0 µM): 39%
- growth inhibition ([5]; at 1.2 µM): 28%
- growth inhibition ([5]; at 3.7 µM): 57%
- growth inhibition [5, 17]: 38%
- growth inhibition ([5]; at 11.0 µM): 82% (active)
- growth inhibition ([5]; at 33.0 µM): 83% (active)
- growth inhibition [5, 18]: 86% (active)
- growth inhibition ([5]; at 50.0 µM): 94.6% (active)
- growth inhibition ([5]; at 100.0 µM): 82% (active)
- growth inhibition ([6]; at 1.2 µM): 5%
- growth inhibition ([6]; at 3.7 µM): 13%
- growth inhibition [6, 17]: 48%
- growth inhibition ([6]; at 11.0 µM): 10%
- growth inhibition ([6]; at 33.0 µM): 20%
- growth inhibition [6, 18]: 76% (active)
- growth inhibition ([6]; at 50.0 µM): 75.8% (active)
- growth inhibition ([6]; at 100.0 µM): 23%
- growth inhibition ([7]; at 1.2 µM): -1%
- growth inhibition ([7]; at 3.7 µM): -1%
- growth inhibition ([7]; at 11.0 µM): 12%
- growth inhibition ([7]; at 33.0 µM): 22%
- growth inhibition ([7]; at 100.0 µM): 29%
- growth inhibition [8, 17]: 26%
- growth inhibition [8, 18]: 87% (active)
- growth inhibition ([8]; at 50.0 µM): 75.2% (active)
- growth inhibition ([9]; at 1.2 µM): -3%
- growth inhibition ([9]; at 3.7 µM): 3%
- growth inhibition ([9]; at 11.0 µM): 14%
- growth inhibition ([9]; at 33.0 µM): 22%
- growth inhibition ([9]; at 100.0 µM): 17%
- growth inhibition [10, 17]: 16%
- growth inhibition [10, 18]: 21%
- growth inhibition ([10]; at 50.0 µM): 49.3%
- growth inhibition ([11]; at 1.2 µM): 32%
- growth inhibition ([11]; at 3.7 µM): 28%
- growth inhibition [11, 17]: 46%
- growth inhibition ([11]; at 11.0 µM): 59%
- growth inhibition ([11]; at 33.0 µM): 60%
- growth inhibition [11, 18]: 82% (active)
- growth inhibition ([11]; at 50.0 µM): 90% (active)
- growth inhibition ([11]; at 100.0 µM): 59%
- growth inhibition ([12]; at 1.2 µM): -2%
- growth inhibition ([12]; at 3.7 µM): 2%
- growth inhibition ([12]; at 11.0 µM): 16%
- growth inhibition ([12]; at 33.0 µM): 28%
- growth inhibition ([12]; at 100.0 µM): 37%
- growth inhibition ([13]; at 1.2 µM): 1%
- growth inhibition ([13]; at 3.7 µM): 3%
- growth inhibition ([13]; at 11.0 µM): 25%
- growth inhibition ([13]; at 33.0 µM): 26%
- growth inhibition ([13]; at 100.0 µM): 37%
- growth inhibition ([14]; at 1.2 µM): 0%
- growth inhibition ([14]; at 3.7 µM): 5%
- growth inhibition ([14]; at 11.0 µM): 21%
- growth inhibition ([14]; at 33.0 µM): 44%
- growth inhibition ([14]; at 100.0 µM): 55%
- growth inhibition [15, 17]: 48%
- growth inhibition [15, 18]: 85% (active)
- growth inhibition ([15]; at 50.0 µM): 89.5% (active)
- growth inhibition ([16]; at 1.2 µM): 23%
- growth inhibition ([16]; at 3.7 µM): 55%
- growth inhibition ([16]; at 11.0 µM): 86% (active)
- growth inhibition ([16]; at 33.0 µM): 86% (active)
- growth inhibition ([16]; at 100.0 µM): 81% (active)
